This is one part of a sample in which hits are shown more often than they occur.
MARV entry inh = qHTS for inhibitors of binding or entry into cells for Marburg Virus. Marburg virus pseudotyped entry inhibition, cell reporter. Potency, µM (highest dose often 37.8 µM), inactives show top-dose activity change, negative = inhibition, actives largely listed as inhibitors. hit rate 1.8% among 300,000. AID 540276, 2011; calls by dose curve; tested in HEK293 cells; note: potency is the fitted concentration of half-maximal effect; % is set by controls: 0 for no effect and ±100 for the full control effect
VACV mCherry inh = qHTS for Stage-Specific Inhibitors of Vaccinia Orthopoxvirus: mCherry Reporter Primary qHTS; Vaccinia virus mCherry reporter infection, fluorescence; Potency, µM (doses to about 36.5 µM), without a hit: at the highest dose activity change, negative = inhibition, actives largely listed as inhibitors; hit rate 0.63% among 310,000; calls by dose curve; tested in A549 cells; note: potency is the fitted concentration of half-maximal effect; % is set by controls: 0 for no effect and ±100 for the full control effect; nearly all actives have a fitted effect of over 35% in size
LASV entry inh = qHTS for Inhibitors of binding or entry into cells for Lassa Virus; Lassa virus pseudotype entry inhibition, cell reporter; hit rate 1.2% among 300,000; AID 540256, 2011; Potency, µM (titrated, usually from 37.9 µM), for inactives: at the top dose activity change, negative = inhibition, actives largely listed as inhibitors; calls by dose curve; tested in HEK293 cells; note: potency is the fitted concentration of half-maximal effect; % is set by controls: 0 for no effect and ±100 for the full control effect; nearly all actives have a fitted effect of over 50% in size
Vaccinia Venus = qHTS for Stage-Specific Inhibitors of Vaccinia Orthopoxvirus: Venus Reporter Primary qHTS; Potency, µM (titrated, usually from 36.5 µM), inactives show at the top dose activity change, negative = inhibition, hits mostly inhibitors; hit rate 0.46% among 330,000; Vaccinia virus Venus reporter expression, fluorescence; AID 720580, 2013; calls by dose curve; tested in A549 cells; note: potency is the fitted concentration of half-maximal effect; % is set by controls: 0 for no effect and ±100 for the full control effect; nearly all actives have a fitted effect of over 30% in size
Shiga inhibitor = A qHTS for Small Molecule Inhibitors of Shiga Toxin. Vero cells, Shiga toxin protein synthesis inhibition reporter. inhibition, % at 38.7 µM. hit rate 9.2% among 290,000. AID 2315, 2010; in the data active = inhibition mostly above about 28%, no sharp cut-off; inactive = mostly below about 43%; note: 0% is about no effect
Cycloheximide cs = Cycloheximide Counterscreen for Small Molecule Inhibitors of Shiga Toxin; cell reporter, cycloheximide protein synthesis inhibition counterscreen; max response, %; hit rate 12% among 300,000; AID 2314, 2010; in the data active = max response mostly above about 13%, no sharp cut-off; inactive = mostly below about 14%; note: read at 38.3 µM for the half of the compounds with a filed dose; 0% is about no effect
* marks the source's active call; other numbers are inactive results; ! = repeats disagree; [ ] = remark or other dose.

Screening Cc1ccc(C(=O)Nc2cc3c(cc2C)n(C)c(=O)c(=O)n3C)cc1 returned VACV mCherry inh -10%, LASV entry inh 8%[46.1 µM] and Vaccinia Venus -8%.
O=C1/C(=C/c2cccnc2)Oc2cc(OS(=O)(=O)c3ccccc3)ccc21 was read as MARV entry inh inconclusive, LASV entry inh -14%, Shiga inhibitor 15 and Cycloheximide cs 8.
Screening O=C(N/N=C/c1ccco1)Nc1ccccc1 returned MARV entry inh inconclusive, VACV mCherry inh -8%, LASV entry inh inconclusive, Vaccinia Venus -3%, Shiga inhibitor 102* and Cycloheximide cs 29*.
COc1ccc(NC(=O)c2ccccc2)cc1 was read as VACV mCherry inh -24% and Vaccinia Venus -5%.
For CC(CCc1ccccc1)NC(=O)c1cc2sccc2n1C (stereo unspecified) the results were MARV entry inh -14%, LASV entry inh 4%, Shiga inhibitor 37 and Cycloheximide cs 21*.
For CC1CCN(C(=O)c2cc3ccccc3o2)CC1 the results were MARV entry inh 9%, VACV mCherry inh -12%, LASV entry inh -3%, Vaccinia Venus -14%, Shiga inhibitor 76* and Cycloheximide cs 56*.
For Cc1ncoc1C(=O)NCc1nc(-c2cccc(NC(=O)c3ccccn3)c2)oc1C the results were VACV mCherry inh -28% and Vaccinia Venus -16%.
`Oc1ccc(-c2csc(Nc3ncccn3)n2)c(O)c1` gave MARV entry inh -26%[46.1 µM], VACV mCherry inh inconclusive, LASV entry inh -22%, Vaccinia Venus -4%, Shiga inhibitor 88* and Cycloheximide cs 59*.
For N/C(=N\OS(=O)(=O)c1ccccc1)c1ccccn1 the results were MARV entry inh inconclusive, VACV mCherry inh inactive, LASV entry inh 0%, Vaccinia Venus -12%, Shiga inhibitor -5 and Cycloheximide cs 0.
For C=C(C)CSc1nnc(-c2cccc(Cl)c2)n1N the results were MARV entry inh 13%, LASV entry inh inconclusive, Shiga inhibitor 111* and Cycloheximide cs 42*.
`CC(=O)c1ccc(S(=O)(=O)N2CCCC(N(C)CCc3ccccn3)C2)cc1` (stereo unspecified) gave Shiga inhibitor -4 and Cycloheximide cs -2.
Screening CCOC(=O)c1c(C)oc2c1C(=O)c1ccccc1C2=O returned MARV entry inh inconclusive, LASV entry inh inconclusive, Shiga inhibitor 50* and Cycloheximide cs 30*.
`Cc1cc2nc(/C=C/c3cccnc3)[nH]c2cc1C` gave Shiga inhibitor 40* and Cycloheximide cs 31*.
For Cc1cc2oc(=O)cc(CN3CCN(S(=O)(=O)c4cccs4)CC3)c2cc1C the results were MARV entry inh 14µM*, VACV mCherry inh -7%, LASV entry inh 14µM*, Vaccinia Venus -5%, Shiga inhibitor -2 and Cycloheximide cs -3.
For COc1cc(CNc2ccc3[nH]c(=O)[nH]c3c2)ccc1OCc1ccccc1C the results were MARV entry inh -22%, VACV mCherry inh inconclusive, LASV entry inh -11%, Vaccinia Venus inconclusive, Shiga inhibitor 27 and Cycloheximide cs 22.
For CCC(C)(C)C1CCc2[nH]nc(C(=O)N/N=C(\C)c3ccco3)c2C1 (stereo unspecified) the results were MARV entry inh inconclusive, VACV mCherry inh inactive, LASV entry inh inconclusive, Vaccinia Venus -20%, Shiga inhibitor 107* and Cycloheximide cs 61*.
Screening O=C(Nc1ccccc1)Nc1ccc2snnc2c1 returned MARV entry inh inconclusive, VACV mCherry inh -2%, LASV entry inh 10%, Vaccinia Venus -19%, Shiga inhibitor 58* and Cycloheximide cs 41*.
For Cc1cccc(CNC(=O)c2cnn(-c3ncc(C)c(-c4ccc(F)cc4)n3)c2C)n1 the results were VACV mCherry inh -3% and Vaccinia Venus -22%.
For COc1ccc(CCCc2nnc(SCC(=O)Nc3cccc(F)c3C)o2)cc1 the results were MARV entry inh 14%[46.1 µM], VACV mCherry inh -1%, LASV entry inh 10%[46.1 µM] and Vaccinia Venus -9%.
Screening COc1ccc2nc(NC(C)=O)sc2c1 returned MARV entry inh 2%, LASV entry inh 1%, Shiga inhibitor 82* and Cycloheximide cs 42*.
For COC(=O)[C@]1(Sc2ccc(OC)cc2)CC(=O)N[C@@H]1c1ccccc1 the results were VACV mCherry inh -13% and Vaccinia Venus -13%.
Screening Cc1ccc(OC(=O)CSc2nnc(-c3cccs3)o2)cc1C returned MARV entry inh -16%[46.1 µM], VACV mCherry inh -4%, LASV entry inh 2%[46.1 µM] and Vaccinia Venus -2%.
`C=C(C)CSc1nc2sc3c(c2c(=O)n1-c1ccc(OC)cc1)CCN(C)C3` gave Shiga inhibitor 5 and Cycloheximide cs -3.
CCCCOC(=O)c1cc(=O)[nH]c2ccccc12 was read as MARV entry inh 2%, VACV mCherry inh inactive, LASV entry inh 2%, Vaccinia Venus -18%, Shiga inhibitor 12 and Cycloheximide cs 11*.
For CN(C)c1cccc(C(=O)NNC(=S)NC2CC3CCC2C3)c1 (stereo unspecified) the results were MARV entry inh inconclusive, VACV mCherry inh -3%, LASV entry inh -3%, Vaccinia Venus -3%, Shiga inhibitor 56* and Cycloheximide cs 32*.
`Cc1ccc(N(CCC#N)C(=O)CCl)cc1C` gave MARV entry inh 7.1µM*, VACV mCherry inh -7%, LASV entry inh 7.9µM*, Vaccinia Venus -20%, Shiga inhibitor 8 and Cycloheximide cs 9.
For COc1cc(/C=N/NC(=O)c2cccnc2)ccc1OCC(=O)Nc1ccc(C)cc1 the results were MARV entry inh 0%[46.1 µM], VACV mCherry inh -5%, LASV entry inh 14%[46.1 µM], Vaccinia Venus -1%, Shiga inhibitor 21 and Cycloheximide cs 21*.
For O=C(O)c1ccc(NC(=S)NC2CCCCC2)cc1 the results were MARV entry inh inconclusive, VACV mCherry inh -11%, LASV entry inh 7%, Vaccinia Venus -3%, Shiga inhibitor 10 and Cycloheximide cs 7.
For Cc1nc2ccccc2nc1OCc1ccccc1 the results were MARV entry inh -5%, VACV mCherry inh 1%, LASV entry inh 4%, Vaccinia Venus -7%, Shiga inhibitor 25 and Cycloheximide cs 18*.
COC(=O)C[C@H]1c2ccccc2S(=O)(=O)N1C(C)C was read as VACV mCherry inh -21% and Vaccinia Venus 2%.
`Cc1cc(C(=O)CSc2n[nH]c(N)n2)c(C)n1-c1cccc(F)c1` gave MARV entry inh -27%, VACV mCherry inh inactive, LASV entry inh 18%, Vaccinia Venus -19%, Shiga inhibitor 73* and Cycloheximide cs 20*.

Screens: PubChem, National Center for Advancing Translational Sciences (NCATS)
